Screening results as filed in PubChem BioAssay.
FBPA Giardia inh: inhibitors of Giardia lamblia fructose-1,6-bisphosphate aldolase. A8B2U2. purified Giardia FBPA. Potency, µM (highest dose often 59.6 µM), usual class: inhibitors. hit rate 0.71% among 290,000. AID 2451; note: nearly all actives have a fitted effect of over 55% in size
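40 nM FBPA preincubated 10 min at RT with compound (up to 57.5 uM final), then substrate plus GAPDH/TPI/NAD/arsenate coupling and diaphorase/resazurin added. Fluorescence read after 20 min at RT, 525/598 nm.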
CHX counter: counter-screen for Shiga toxin inhibitors: cycloheximide protein synthesis inhibition. cell reporter, cycloheximide protein synthesis inhibition counterscreen. max response, %. AID 2314. hit rate 12% among 300,000; in the data active = max response mostly above about 13%, no sharp cut-off; inactive = mostly below about 14%; note: read at 38.3 µM for the half of the compounds with a filed dose
LmPK inh: inhibitors of Leishmania mexicana pyruvate kinase; Q27686; purified LmPK, Kinase-Glo ATP luminescence, 1 h; Potency, µM (doses to about 57.5 µM), usual class: inhibitors; hit rate 0.37% among 290,000; AID 1721
Target sequence (Q27686 whole entry, looked up): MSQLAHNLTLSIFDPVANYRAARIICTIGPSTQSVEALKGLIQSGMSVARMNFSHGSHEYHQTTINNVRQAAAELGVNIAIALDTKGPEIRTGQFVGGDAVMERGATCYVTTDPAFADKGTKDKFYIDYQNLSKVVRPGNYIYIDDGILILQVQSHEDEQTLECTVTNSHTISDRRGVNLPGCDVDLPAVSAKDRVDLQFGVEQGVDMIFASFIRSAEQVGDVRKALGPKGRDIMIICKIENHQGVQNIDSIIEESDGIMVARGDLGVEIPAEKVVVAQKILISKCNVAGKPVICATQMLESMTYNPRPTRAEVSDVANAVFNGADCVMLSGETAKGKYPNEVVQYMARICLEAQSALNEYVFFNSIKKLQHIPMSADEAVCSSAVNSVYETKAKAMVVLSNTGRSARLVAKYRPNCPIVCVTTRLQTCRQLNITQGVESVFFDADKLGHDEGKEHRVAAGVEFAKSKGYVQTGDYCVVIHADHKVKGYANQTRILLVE
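ATP generated from ADP (0.1 mM) and PEP (0.5 mM) by 0.1 nM LmPK over 1 h at room temperature (pH 7.2 imidazole buffer) was detected by coupled luciferase luminescence. Values were normalized to uninhibited and no-enzyme wells.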
Shiga inhibitor: Shiga toxin inhibition; Vero cells, Shiga toxin protein synthesis inhibition reporter; inhibition, % at 38.7 µM; hit rate 9.2% among 290,000; AID 2315; in the data active = inhibition mostly above about 28%, no sharp cut-off; inactive = mostly below about 43%
TbPYK inhibitor: inhibitors of Trypanosoma brucei pyruvate kinase | Q57TT1 | TbPYK enzyme, Kinase-Glo Plus ATP luminescence, 45 min | Potency, µM (series often up to 76.8 µM), usual class: inhibitors | hit rate 0.12% among 410,000; note: nearly all actives have a fitted effect of over 50% in size
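Luminescence from Kinase-Glo Plus, added after a 45-minute room-temperature reaction, served as the end-point read-out. The enzyme and substrate were preincubated with compound before ADP (130 uM final) initiated turnover. Concentration-effect curves came from normalized qHTS data.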
RE007 growth inh: less growth of the S. pombe RE007 Vpr strain. S. pombe RE007 Vpr strain, BacTiter-Glo ATP luminescence, 24 h. Potency, µM (series often up to 92.2 µM), most hits filed as inhibitors. hit rate 0.21% among 360,000. AID 651644; active = well fitted falling curve with a large enough effect; inconclusive = small, poorly fitted or top-dose-only effect; inactive = no such curve, though single readings can be large or run the other way; note: nearly all actives have a fitted effect of over 50% in size
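Fission yeast strain RE007, carrying one chromosomally integrated HIV-1 vpr copy, was seeded at OD 0.01 in PMG+AL medium with 23 nL pinned compound. After 24 h at 30 °C and 99% humidity, viability was read by BacTiter-Glo luminescence.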
A number is an active result; – = inactive; ? = inconclusive; · = no result shown; + = active, no number; ! = not confirmed by another sample; [ ] = dose if it differs, or a comment. The entries come from a sample that favours hits as a whole. Unless noted, calls come from the whole dose curve; as a rule, active = well fitted curve in the direction sought with a large enough effect; inconclusive = small, poorly fitted or top-dose-only effect, or another doubt; inactive = no such curve, though single readings can be large; an effect the other way counts as inactive or inconclusive.

SMILES	FBPA Giardia inh	CHX counter	LmPK inh	Shiga inhibitor	TbPYK inhibitor	RE007 growth inh
COc1ccc(C=CC(=O)c2ccc([N+](=O)[O-])cc2)cc1	·	·	·	·	–	–
Cc1ccc2cc3c(N)c(C(=O)N4CCOCC4)sc3nc2c1	–	30	–	103	–	–
CCOC(=O)CN1C(=O)N[C@@H](CCc2ccccc2)[C@H](C(C)=O)[C@H]1C	–[12.9 µM]	·	–[11.5 µM]	·	–	–
Cc1nn(C)c2nc(NNC(=O)Nc3cc(Cl)nc(Cl)c3)cc(C(C)C)c12	–	–	·	–	·	·
Cc1ccc(NC(=S)Nc2ccc3cn[nH]c3c2)cc1	–	17.9	–	–	–	–
O=C1c2sc3nc4n(c(=O)c3c2CCC1Br)CCCCC4 (configuration not stated)	20µM	31	28µM	53	?	–
N#Cc1cccc(-c2nnc(SCc3ccccc3C#N)o2)c1	–	46	–	89	–	–
COC(=O)C1=C[C@@H](C(=O)OC)C2C3=C(C(=O)[C@@]2(C)NC(=O)c2ccccc2)[C@H](C)[C@@H]2C(=O)NC(=O)[C@@H]2[C@@H]3C1 (some centres not stated)	–	–	·	–	·	·
Cc1ccc(-c2nc3ccccn3c2C=O)cc1	–	31.7	?	65.7	–	?
Cc1ccc(C(=O)c2ccc(O)cc2)cc1C	–	17.6	–	–	–	–
O=C(NCCc1ccc(Cl)cc1)C1CCN(Cc2cc3ccccc3n2Cc2ccccc2)CC1	·	·	·	·	–	·
Nc1nc(CSc2nc3ccccc3[nH]2)cs1	–	25	–	47	–	–
O=C(NC1CCCCC1)c1cccnc1Sc1ccccc1	–	–	–	–	–	–
CCCCCCCSc1ncnc2[nH]ncc12	·	·	·	·	–	–
O=C1NC(=O)C(=Cc2ccccc2[N+](=O)[O-])S1	·	·	·	·	–	–
COc1ccc(C(=O)Nc2cccc(C(=O)NCc3ccccc3)c2)cc1	–	–	–	–	–	–
Cc1ccc(NC(=O)C(c2ccccc2)N2Cc3ccccc3C2=O)cc1Cl (configuration not stated)	·	·	·	·	–	·
O=C(OCCOCCN=C1NS(=O)(=O)c2ccccc21)c1ccccc1	–	–	–	–	–	–
O=C(O)/C(=N/NC(=O)c1ccc(Cl)cc1)c1ccccc1	–	23	–	–	–	–
Cc1ccc(Cn2ccc(-c3cnc(-c4ccccc4)s3)n2)cc1	–	29.6	–	68.7	–	–
O=C(CSc1nccn1Cc1ccccc1)Nc1ccccc1	·	18	–	33	–	–
COc1ccc(NC(=O)c2ccccn2)cc1	–	–	11.2µM	–	–	?
N#Cc1ccc(CN2CCN(C(=O)Cn3nc(C(N)=O)c4ccccc4c3=O)CC2)cc1	–	–	–	–	–	–
COc1cc(Br)c(/C=C/c2ccc3cccc(O)c3n2)cc1OC	–	–	–	–	–	–
CCC(C(=O)NC(N)=O)c1ccccc1 (configuration not stated)	·	·	·	·	–	·
SMILES	FBPA Giardia inh	CHX counter	LmPK inh	Shiga inhibitor	TbPYK inhibitor	RE007 growth inh
O=C(Nc1ccc([N+](=O)[O-])cc1)N1CCCCC1	–	–	–	–	–	–
COc1ccc(/C=C/c2nnc(NC(=O)CSc3ccc(C)cc3)s2)cc1	–	15	–	94	–	–
COc1ccc(N2C(=O)[C@@H]3[C@H](C2=O)[C@H](C(=O)c2ccc(OC(C)=O)cc2)N2N=CC=C[C@@H]32)cc1	?	13.7	–	38.2	·	·
Cn1nnnc1SCCCNCc1cc(Br)ccc1OCc1ccccc1	·	·	·	·	–	·
CCOc1ccc(-n2c(N)c(C(=O)N3CCN(C)CC3)sc2=S)cc1	–	–	–	–	–	–
Cc1ccc(/C=C/C(=O)c2cc(Br)ccc2OC(=O)c2ccco2)cc1	–	24	–	49	–	–
COC(=O)c1ccc(C(NC(=O)c2ccco2)[C@]2(C)C[C@H]2C2CCCCC2)cc1 (some centres not stated)	–	·	·	·	·	·
Cc1cc(SCC(=O)Nc2ccc(C(F)(F)F)cc2)nc(=O)[nH]1	·	·	·	·	–	·
COCCNC(=O)CSc1nc2ccc(N3CCOCC3)cc2c(=O)n1Cc1ccc(OC)cc1	?	28.1	–	–	–	–
NS(=O)(=O)c1cc(C(=O)N=Nc2c(O)[nH]c3ccccc23)ccc1Cl	–	–	–	–	–	–
O=C(c1ccc2c(=O)n(Cc3ccc(Cl)cc3)c(=S)[nH]c2c1)N1CCCC1	–	–	–	–	–	–
COc1cc(/C=C/C(=O)NC(C)C)ccc1OCc1ccccc1	–	–	–	–	–	–
Cc1ccc(NC(=O)CCCNC(=O)c2ccc(Cl)cc2)c(O)c1	–	69.0	–	91.0	–	–
Cc1nc2ccc(N)cc2s1	–	–	–	–	–	–
COc1ccc(C(C)NC(=O)Nc2ccc(C(C)=O)cc2)cc1OC (configuration not stated)	·	23	–	–	–	–
COc1cccc(NC(=O)NCc2ccccc2F)c1	–	40	–	97	–	–
CC(Cn1cncn1)NC(=O)c1cc(COc2cccc(C(F)(F)F)c2)on1 (configuration not stated)	·	–	–	–	–	–
C/C(=N/NC(=O)c1ccc(Br)o1)c1cccc(NC(=O)c2ccc(F)cc2)c1	·	48.9	–	120.0	–	–
Cc1nc(-c2cccc(NC(=O)c3ccc(-n4cccn4)cc3)c2)cs1	·	·	·	·	–	–
CC(C)CC(N)c1csc(Nc2ccc(C(F)(F)F)cn2)n1 (configuration not stated)	·	·	·	·	–	–
CC(C)COC(=O)Nc1nnc(SCc2ccccc2F)s1	–	–	–	–	–	–
O=C(O)c1ccc2c(c1)C(=O)N(CCc1c[nH]c3ccccc13)C2=O	–	–	–	–	–	–
CCC(C)NC(=O)c1ccc2c(c1)sc1nc(-c3ccc(OC)cc3)cn12 (configuration not stated)	·	·	·	·	–	·
Cc1c(C)n(Cc2ccccc2)c2ccc(C(=O)NCC(C)c3ccccc3)cc12 (configuration not stated)	·	·	·	·	–[15.4 µM]	·
CCOc1ccc(NC(=S)Nc2ccc(OCc3ccccc3)cc2)cc1	–	11	–	–	–	–
O=C(CCCOc1ccccc1)Nc1ccncc1	–	–	–	–	–	–
COc1cc(CNCCCCO)ccc1OCc1ccccc1F	–	18.1	–	57.5	–	–
Cc1ccc(CNC(=O)Cn2cc(S(=O)(=O)Cc3cccc(Cl)c3)c3ccccc32)cc1	·	·	·	·	–[15.4 µM]	·
